Changes are numbered by the printed parent chain.

What all share (experiment): PBM; 200 nM protein, PBS
Settings in all cases: dsDNA, one strand shown

In experiment [1] the target is T1, SIX6 (Homo sapiens, UniProt O95475 114-200, L167I).
T1 sequence: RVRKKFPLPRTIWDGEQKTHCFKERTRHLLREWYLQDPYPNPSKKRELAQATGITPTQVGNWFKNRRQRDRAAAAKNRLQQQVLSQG

Experiment [2] has as its target T2, SIX6 (Homo sapiens, UniProt O95475 114-200, L143V).
T2 sequence: T1 sequence with L30V, I54L

For experiment [3], the target named is T3, SIX6 (Homo sapiens, UniProt O95475 114-200, H141N).
T3 sequence: T1 sequence with H28N, I54L

Experiment [4] has as its target T4, SIX6 (Homo sapiens, UniProt O95475 114-200, T165P).
T4 sequence: T1 sequence with T52P, I54L

Experiment [5] addresses T5, SIX6 (Homo sapiens, UniProt O95475 114-200, L167M).
T5 sequence: T1 sequence with I54M

Experiment [6] deals with T6, SIX6 (Homo sapiens, UniProt O95475 114-200, L143M).
T6 sequence: T1 sequence with L30M, I54L

The target in experiment [7] is T7, SIX6 (Homo sapiens, UniProt O95475 114-200, L143I).
T7 sequence: T1 sequence with L30I, I54L

For experiment [8], the target named is T8, SIX6 (Homo sapiens, UniProt O95475 114-200, T165G).
T8 sequence: T1 sequence with T52G, I54L

Experiment [9] addresses T9, SIX6 (Homo sapiens, UniProt O95475 114-200, T139Q).
T9 sequence: T1 sequence with T26Q, I54L

In experiment [10] the target is T10, SIX6 (Homo sapiens, UniProt O95475 114-200, T165A).
T10 sequence: T1 sequence with T52A, I54L

The target of experiment [11] is T11, SIX6 (Homo sapiens, UniProt O95475 114-200, L167V).
T11 sequence: T1 sequence with I54V

Experiment [12] concerns the target T12, SIX6 (Homo sapiens, UniProt O95475 114-200).
T12 sequence: T1 sequence with I54L

Experiment [13] concerns the target T13, SIX6 (Homo sapiens, UniProt O95475 114-200, T165I).
T13 sequence: T1 sequence with T52I, I54L

As to CCCCGAGG, the binding signal in the experiment with SIX6 [1] was 8.95 upbm affinity estimate (log intensity, higher = more binding, comparable within an allelic series); with SIX6 [2] it was 8.89 upbm affinity estimate (log intensity, higher = more binding, comparable within an allelic series); with SIX6 [3], 8.99 upbm affinity estimate (log intensity, higher = more binding, comparable within an allelic series); in the experiment with SIX6 [4], 8.94 upbm affinity estimate (log intensity, higher = more binding, comparable within an allelic series); in the experiment with SIX6 [5], 9.01 upbm affinity estimate (log intensity, higher = more binding, comparable within an allelic series); with SIX6 [6], 9.07 upbm affinity estimate (log intensity, higher = more binding, comparable within an allelic series). Besides, the binding signal is 8.96 upbm affinity estimate (log intensity, higher = more binding, comparable within an allelic series) with SIX6 [7]; 9.07 upbm affinity estimate (log intensity, higher = more binding, comparable within an allelic series) with SIX6 [8]; 9.12 upbm affinity estimate (log intensity, higher = more binding, comparable within an allelic series) with SIX6 [9]; 8.94 upbm affinity estimate (log intensity, higher = more binding, comparable within an allelic series) with SIX6 [10]; 9 upbm affinity estimate (log intensity, higher = more binding, comparable within an allelic series) with SIX6 [11]; 8.97 upbm affinity estimate (log intensity, higher = more binding, comparable within an allelic series) with SIX6 [12]. In the experiment with SIX6 [13], the binding signal is 8.96 upbm affinity estimate (log intensity, higher = more binding, comparable within an allelic series).
Turning to GATCCAGA, the binding signal is 10.5 upbm affinity estimate (log intensity, higher = more binding, comparable within an allelic series) with SIX6 [1]; 10 upbm affinity estimate (log intensity, higher = more binding, comparable within an allelic series) with SIX6 [2]; 10.4 upbm affinity estimate (log intensity, higher = more binding, comparable within an allelic series) with SIX6 [3]; 9.57 upbm affinity estimate (log intensity, higher = more binding, comparable within an allelic series) with SIX6 [4]; 10.1 upbm affinity estimate (log intensity, higher = more binding, comparable within an allelic series) with SIX6 [5]; 10.3 upbm affinity estimate (log intensity, higher = more binding, comparable within an allelic series) in the experiment with SIX6 [6]. Moreover, the binding signal is 10.1 upbm affinity estimate (log intensity, higher = more binding, comparable within an allelic series) with SIX6 [7]; 10.4 upbm affinity estimate (log intensity, higher = more binding, comparable within an allelic series) with SIX6 [8]; 10.6 upbm affinity estimate (log intensity, higher = more binding, comparable within an allelic series) in the experiment with SIX6 [9]; 10.4 upbm affinity estimate (log intensity, higher = more binding, comparable within an allelic series) with SIX6 [10]; 10.3 upbm affinity estimate (log intensity, higher = more binding, comparable within an allelic series) in the experiment with SIX6 [11]; 10.5 upbm affinity estimate (log intensity, higher = more binding, comparable within an allelic series) with SIX6 [12]. In addition, the binding signal with SIX6 [13] was 10.3 upbm affinity estimate (log intensity, higher = more binding, comparable within an allelic series).
On to TATCATCA, for which the binding signal with SIX6 [1] is 10.9 upbm affinity estimate (log intensity, higher = more binding, comparable within an allelic series); with SIX6 [2], 10.3 upbm affinity estimate (log intensity, higher = more binding, comparable within an allelic series); with SIX6 [3], 10.8 upbm affinity estimate (log intensity, higher = more binding, comparable within an allelic series); with SIX6 [4], 9.94 upbm affinity estimate (log intensity, higher = more binding, comparable within an allelic series); with SIX6 [5] it was 10.5 upbm affinity estimate (log intensity, higher = more binding, comparable within an allelic series); in the experiment with SIX6 [6], 10.8 upbm affinity estimate (log intensity, higher = more binding, comparable within an allelic series). Also, the binding signal with SIX6 [7] is 10.2 upbm affinity estimate (log intensity, higher = more binding, comparable within an allelic series); with SIX6 [8], 10.8 upbm affinity estimate (log intensity, higher = more binding, comparable within an allelic series); with SIX6 [9] it was 10.9 upbm affinity estimate (log intensity, higher = more binding, comparable within an allelic series); with SIX6 [10], 10.8 upbm affinity estimate (log intensity, higher = more binding, comparable within an allelic series); with SIX6 [11] it was 10.6 upbm affinity estimate (log intensity, higher = more binding, comparable within an allelic series); with SIX6 [12], 10.7 upbm affinity estimate (log intensity, higher = more binding, comparable within an allelic series). The binding signal with SIX6 [13] is 10.7 upbm affinity estimate (log intensity, higher = more binding, comparable within an allelic series).
With ACGATACC, the binding signal with SIX6 [1] was 11.2 upbm affinity estimate (log intensity, higher = more binding, comparable within an allelic series); with SIX6 [2], 10.3 upbm affinity estimate (log intensity, higher = more binding, comparable within an allelic series); with SIX6 [3], 11.1 upbm affinity estimate (log intensity, higher = more binding, comparable within an allelic series); with SIX6 [4], 9.65 upbm affinity estimate (log intensity, higher = more binding, comparable within an allelic series); in the experiment with SIX6 [5], 10.6 upbm affinity estimate (log intensity, higher = more binding, comparable within an allelic series); with SIX6 [6] it was 11 upbm affinity estimate (log intensity, higher = more binding, comparable within an allelic series). For the same sequence, the binding signal is 10.4 upbm affinity estimate (log intensity, higher = more binding, comparable within an allelic series) in the experiment with SIX6 [7]; 11.3 upbm affinity estimate (log intensity, higher = more binding, comparable within an allelic series) in the experiment with SIX6 [8]; 11.4 upbm affinity estimate (log intensity, higher = more binding, comparable within an allelic series) with SIX6 [9]; 11.1 upbm affinity estimate (log intensity, higher = more binding, comparable within an allelic series) in the experiment with SIX6 [10]; 10.9 upbm affinity estimate (log intensity, higher = more binding, comparable within an allelic series) in the experiment with SIX6 [11]; 11.1 upbm affinity estimate (log intensity, higher = more binding, comparable within an allelic series) in the experiment with SIX6 [12]. Besides, the binding signal with SIX6 [13] was 11 upbm affinity estimate (log intensity, higher = more binding, comparable within an allelic series).
Turning to AGTATCAC, the binding signal in the experiment with SIX6 [1] is 11.3 upbm affinity estimate (log intensity, higher = more binding, comparable within an allelic series); in the experiment with SIX6 [2] it was 10.3 upbm affinity estimate (log intensity, higher = more binding, comparable within an allelic series); with SIX6 [3] it was 11.2 upbm affinity estimate (log intensity, higher = more binding, comparable within an allelic series); with SIX6 [4] it was 9.74 upbm affinity estimate (log intensity, higher = more binding, comparable within an allelic series); in the experiment with SIX6 [5], 10.6 upbm affinity estimate (log intensity, higher = more binding, comparable within an allelic series); with SIX6 [6], 11 upbm affinity estimate (log intensity, higher = more binding, comparable within an allelic series). The binding signal is 10.3 upbm affinity estimate (log intensity, higher = more binding, comparable within an allelic series) with SIX6 [7]; 11.3 upbm affinity estimate (log intensity, higher = more binding, comparable within an allelic series) in the experiment with SIX6 [8]; 11.3 upbm affinity estimate (log intensity, higher = more binding, comparable within an allelic series) in the experiment with SIX6 [9]; 11.3 upbm affinity estimate (log intensity, higher = more binding, comparable within an allelic series) with SIX6 [10]; 11 upbm affinity estimate (log intensity, higher = more binding, comparable within an allelic series) with SIX6 [11]; 11 upbm affinity estimate (log intensity, higher = more binding, comparable within an allelic series) with SIX6 [12]. For the same sequence, the binding signal in the experiment with SIX6 [13] was 11 upbm affinity estimate (log intensity, higher = more binding, comparable within an allelic series).
